From PubChem BioAssay (NCI)
Compounds without any hit were thinned out: in the full panel of roughly 83,000, 20% have a hit.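 Treatment: one concentration, 48 hours, 96-well format. Scoring: percent growth, with anything below 10 considered active.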 Active and inactive are the calls of the source.

test system: HOP-62 NSCLC; assay: NCI-60 one-dose screen, 48 h (100 = growth as untreated, 0 = no growth, -100 = all killed); conditions: 10 µM unless noted
Method: Growth inhibition of the HOP-62 human Non-Small Cell Lung tumor cell line is measured as a screen for anti-cancer activity. Cells are grown in 96 well plates and exposed to the test compound for 48 hours. Compounds are tested at a single concentration, which is 10^-5 M for most compounds. The reported endpoint is percent growth (GI% or GIPRCNT), where numbers from 0 - 100% represent growth inhibition, and numbers from -100% - 0 represent cell death. For example, a value of 40 represents 60% growth inhibition. A value of 0 means no net growth occurred over the course of the experiment. A value of -40 indicates 40% of cells at the beginning of the experiment died by the end of the experiment. A value of -100 means all cells are dead at the end of the experiment.
NCI-60 Human Tumor Cell Lines Screen was performed using the standard one-dose NCI protocol, which is described in more detail at https://dtp.cancer.gov/discovery_development/nci-60/default.htm.
Compounds with GIPRCNT values below 10 were considered active. Activity score was based on GIPRCNT using the following formula: […]
Score is 0 for GIPRCNT values of 100 or above, 50 for GIPRCNT values of 0, and 100 for GIPRCNT values of -100.

Row | SMILES | growth
1 | COc1cc(/C=C/C(=O)N2CCN(C(=O)/C=C/c3cc(OC)c(OC)c(OC)c3)CC2)cc(OC)c1OC | 102% (inactive)
2 | COc1ccc(/C=C(\C#N)c2cc(OC)c3c(c2)OCO3)cc1 | 35.8% (inactive)
3 | COc1cc(-c2nn(-c3cccc(NC(=O)c4ccc(N5CCOCC5)c(C(F)(F)F)c4)c3)cc2-c2ccncc2)ccc1Cl | 29.5% (inactive)
4 | CC12CCC3C4(C)COC(c5ccccc5Cl)OC4CCC3(C)C1CC(C1=CCOC1=O)O2 (stereo not given) | 78.3% (inactive)
5 | CCN(CC)CCOc1ccc(/C(=C(/C)c2ccccc2)c2ccc(OC(C)=O)cc2)cc1 | 106% (inactive)
6 | CC(C)CSc1nc(NN)c(C#N)c(-c2ccc(F)cc2)n1 | 47.3% (inactive)
7 | CC(C)NCCCNC1=C(Cl)C(=O)c2ccccc2C1=O | 98.3% (inactive)
8 | C=C1CCC[C@]2(C)CCC[C@H](C)[C@@H](OC(C)=O)[C@@H]3OC(=O)C(=C)[C@@H]3C[C@H]1O2 | 99.9% (inactive)
9 | COc1ccc(C2C=C(c3ccc(OC)c(OC)c3)N=C3SC=C(C)N32)c(Br)c1 (stereo not given) | 108% (inactive)
10 | COc1ccc(/C=C/c2c(C(C)=O)c(C)nc3ccccc23)cc1 | 79.2% (inactive)
11 | COc1cccc(CC(C)=C(c2ccc(OCCN(C)C)cc2)c2ccc(OCCN(C)C)cc2)c1 | 3.07% (active)
12 | COC(=O)c1nc(-c2ccccc2)oc1S(=O)(=O)N1CCN(c2cccc(Cl)c2)CC1 | 83% (inactive)
13 | CCC(=O)Oc1ccc(/C(=C(/C)Cc2cccc(OC)c2)c2ccc(OCCN(C)C)cc2)cc1 | 108% (inactive)
14 | CCN(CC)c1ccc(C(=N)c2ccc(N(CC)CC)cc2)cc1 | -82.7% (active)
15 | COc1ccc(CCNC2=CC(=O)CCC2)cc1OC | 104% (inactive)
16 | COc1ccc(Nc2nc(N)nc3c2CCN(Cc2ccc(OC)cc2OC)C3=O)cc1 | 63.2% (inactive)
17 | C=C(C)[C@@H]1CC[C@]2(C(=O)O)CC[C@]3(C)[C@H](CC[C@@H]4[C@@]5(C)C[C@@H](CC#Cc6ccc(C(F)(F)F)cc6)[C@H](O)C(C)(C)[C@@H]5CC[C@]43C)[C@@H]12 | 10% (inactive)
18 | COc1ccncc1S(=O)(=O)NC(=O)Nc1ccc(Cl)c(Cl)c1 | 83.9% (inactive)
19 | O=c1[nH]c(-c2ccccc2)nc(CN2CCCCC2)c1O | 112% (inactive)
20 | CCOC(=O)c1c(/N=C2\SC(=O)/C(=C\C(=O)OC)N2NC)sc2c1CCN(C(=O)OCC)C2 | 99.2% (inactive)

Row | SMILES | growth
21 | COc1ccc(-c2cnnn2-c2nonc2-n2cccc2)cc1OC | 55.8% (inactive)
22 | O=C(O)/C=C/C(=O)c1ccc(Cl)cc1 | 112% (inactive)
23 | O=[N+]([O-])c1cc(S(=O)(=O)Oc2ccccc2)ccc1Cl | 54% (inactive)
24 | CCCCCCCC[C@@H](O)CC(=O)N[C@@H](CC(N)=O)C(=O)N[C@@H](CCC(N)=O)C(=O)N[C@@H](CC(=O)c1cc(C)cc(O)c1C(=O)c1c(O)cccc1O)CC(C)C | 6.71% (active)
25 | Cn1c2ccc(Br)cc2c2c3c(c4c5ccccc5[nH]c4c21)C(=O)N(O)C3=O | -67.8% (active)
26 | CN1CCN(Cc2ccc(NC(=O)c3cncc(C#Cc4cnc(N)c5ccncc45)c3)cc2C(F)(F)F)CC1 | 9.44% (active)
27 | CCCCCc1cc[n+](CC(=O)c2ccc([N+](=O)[O-])cc2)cc1 | 79.8% (inactive)
28 | COc1ccc2c(c1)[nH]c(=O)c1c3cc(OC)ccc3cn21 | 20% (inactive)
29 | CCOC(=O)c1ccc2c(c1)nc(-c1ccc(OCc3ccccc3)c(OC)c1)n2-c1cc(C(C)(C)C)[nH]n1 | 91.4% (inactive)
30 | O=C(NCCCNc1nccc(-n2ccc3cccnc32)n1)c1c(F)cccc1F | 101% (inactive)
31 | COc1ccc2c(c1)NC1=C(C(=O)OC1)C2c1cc(OC)c2c(c1)OCO2 (stereo not given) | 43.2% (inactive)
32 | COc1cc(/C=C/C(=O)c2c(C)nc3ccccc3c2C)ccc1OCCCCOc1cc2c(cc1OC)C(=O)N1CCC[C@H]1C=N2 | -49% (active)
33 | O=[N+]([O-])c1ccc(OCCCOc2ccccc2)cc1 | 96.9% (inactive)
34 | CN1C(=O)N(C)C2C1NN=c1s/c(=C\c3cccnc3)c(=O)n12 (stereo not given) | 82.1% (inactive)
35 | Nc1cc2c([nH]c[n+]2CC#CCCl)c(SCC#CCCl)n1 | -62.8% (active)
36 | COc1cccc(/C=C2\Oc3cc(OCCCN4CCCC4)ccc3C2=O)c1OC | 97.7% (inactive)
37 | CCO/C=N/C1=C(C#N)C(c2ccc(Cl)cc2)c2c(c3ccccc3n(C)c2=O)O1 (stereo not given) | 64.6% (inactive)
38 | CC1=C(C#N)C(=O)NC(C)C1 (stereo not given) | 99.4% (inactive)
39 | O=[N+]([O-])c1cnc(Sc2ccncn2)s1 | 92% (inactive)
40 | O=C1C2(c3ccccc3)C(c3ccccc3)=C(c3ccccc3)C1(c1ccccc1)C1CC=CC12 (stereo not given) | 102% (inactive)
